# High-throughput results: PubChem, National Center for Advancing Translational Sciences (NCATS)
# Pf Dd2 growth: Plasmodium falciparum Dd2 growth inhibition. P. falciparum Dd2 growth, SYBR Green, 72 h. Potency, µM (highest dose often 28.9 µM), without a hit: at the top dose activity, negative = inhibition, actives largely listed as inhibitors. 120,000 compounds, 4.3% hits. AID 1347417; active = well fitted inhibition curve with a large enough effect;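 also: plate controls were DMSO vehicle for no effect and reference drug for full effect; nearly all actives have a fitted effect of over 65% in size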
#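 Infected erythrocytes (Dd2, 0.3% parasitemia, 2.5% hematocrit final) are added to compound in RPMI-1640/Albumax II medium, grown 72 h at 37C in low oxygen, then lysed with saponin/Triton-X containing SYBR Green and read by fluorescence.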
# * hit, by the source's call; i = inactive; [ ] = remark or other dose. Many of the other results were omitted from the sample, so hits are more common in it than they were. Potency is read from the fitted curve at half-maximal effect.
SMILES,Pf Dd2 growth
Cc1cc(N2CCN(C)CC2)nc2ccc(NC(=O)Nc3ccccc3Cl)cc12,3.16µM*
Cc1ccc(NC(=O)C2Cc3ccccc3N2C(=O)c2ccccc2)cc1Cl (stereo unspecified),42.8%
Cc1cc(C)cc(N2CCN(Cc3cn(-c4ccccc4)nn3)CC2=O)c1,11.2µM*
COc1ccc(NC(=O)c2ccc3c(c2)N(Cc2cccc(Cl)c2)C(=O)c2ccccc2S3(=O)=O)cc1Cl,7.94µM*
CCCCCCn1c(CNC(=O)c2ccccc2)nc2ccccc21,-20.2%
CCN(CC)C(=O)CN1C(=O)NC(c2ccccc2OC)C2=C1COC2=O (stereo unspecified),-7.5%
O=C1CC(c2ccccc2)N(Cc2ccncc2)CCCN(C(=O)CN2C(=O)CCC2=O)CCN1 (stereo unspecified),-19.3%
CC(C)N1CC2CCC(C1)N2Cc1ccc(-c2ccsc2)cc1,11.2µM*
Cc1noc(C)c1S(=O)(=O)N1CCCCCCNC(=O)CC1,3.5%
COC(=O)[C@@H]1Cc2c([nH]c3ccccc23)[C@H]2C[C@@H](NCCNC(C)=O)C[C@@H](c3ccc(C(C)C)cc3)N21,-20.5%
O=C(Cn1ccn2nc(-c3ccc(F)cc3)c(CO)c2c1=O)NCCCc1ccccc1,i
O=C(c1ccc(F)cc1)n1nc(-c2ccccc2)nc1NCc1ccc(F)cc1,-14.5%
CCCC(=O)NC1CCN(c2ccc(C)cc2)C1=O (stereo unspecified),-12.5%
O=C(NC1CCCC1)N1CCCCC1c1nc(-c2cnccn2)n[nH]1 (stereo unspecified),3.5%
O=C(Nc1sc2c(c1C(=O)Nc1ccccc1)CCC2)c1ccc(Br)cc1,11.3%
COCC1CN(C)CC12CCN(S(=O)(=O)c1cccs1)CC2 (stereo unspecified),3.55µM*
Cc1ccc(-c2nnc(C3CN(C(=O)c4cccc(F)c4)CC34CCOCC4)o2)cc1 (stereo unspecified),3.98µM*
COc1ccc(-c2cc(-c3cccnc3)c3cncn3c2)cn1,-0.9%[44.1 µM]
COc1ccccc1NC(=O)C(=O)c1cc(C)n(-c2cc(C)cc(C)c2)c1C,23.8%
Cc1nc2c(c(-c3ccc(O)cc3)n1)CN(C(=O)C1CCCC1)CCC2,-10.9%
CCOc1ccc(CN2C(=O)c3ccccc3Sc3ccc(C(=O)NCCc4ccccc4)cc32)cc1,-18.4%
Cc1cnc(C(=O)NC2C[C@H]3CC[C@@H](C2)N3C(=O)CCc2c[nH]c3ccccc23)cn1 (stereo partly specified),i
O=C1CO[C@H]2CCN(Cc3cccc(OC(F)(F)F)c3)CC[C@@H]2N1Cc1ccccc1,i
Cc1c(Cl)cccc1NC(=O)Cn1ccn2nc3c(c2c1=O)CCCCC3,i
COC[C@@H]1CN(C(=O)COc2cccc(C)c2)C[C@H]1c1ccncc1,13.3%
SMILES,Pf Dd2 growth
CC1CCN(C(=O)c2ccccc2OCC2CCCN(C3CCC3)C2)CC1 (stereo unspecified),-2.3%
O=C(c1ccc2c(c1)N(Cc1ccc(Cl)cc1)C(=O)c1ccccc1S2=O)N1CCOCC1 (stereo unspecified),1.4%
Cc1noc2c(-c3cccnc3NC3CCN(C)CC3)cc(-c3ccc(Cl)cc3)nc12,i
Fc1cccc(-c2cc(-c3cn[nH]c3)c3cncn3c2)c1,-1.9%[44.1 µM]
CCc1ccc(NC(=O)CSc2nccn2-c2cccc(C)c2C)cc1,23.7%
CCc1ccccc1Nc1nn2c(=O)c3ccc(C(=O)NC(C)C)cc3nc2s1,-19.9%
C[C@@H](NC(=O)c1cnccn1)c1onc(-c2cccnc2)c1C(=O)O,1.5%[44.1 µM]
Cc1ccc(C(=O)N2CCn3c(nnc3-c3ccccc3)C2)cc1,i
CC(C)N1C(=O)CO[C@H]2CCN(Cc3ccccn3)CC[C@@H]21,19.0%[44.1 µM]
O=C(Cc1ccc2c(c1)OCO2)N1CCNc2cnc(Nc3cccc(F)c3)nc2C1,-2.8%[44.1 µM]
Nc1c(C(=O)Nc2ccc(OC(F)(F)F)cc2)sc2nc3c(cc12)N1CCC3CC1,11.2µM*
COc1cccc(CC(=O)Nc2ccc3c(c2)CN(Cc2ccccc2F)C(=O)C(C)O3)c1 (stereo unspecified),i
CCCCOc1ccccc1C1CC(=O)Nc2ccc3ccccc3c21 (stereo unspecified),14.1µM*
CCc1ccc(C(=O)c2cn(CC(=O)Nc3ccc(F)c(F)c3)c3cc(OC)c(OC)cc3c2=O)cc1,i
Cc1nc2ccccc2n1Cc1cn([C@@H]2CN[C@H](C(=O)O)C2)nn1,-2.4%
Cn1nccc1C(=O)N1CCC(N2C(=O)C3(CCCCC3)C2c2ccccc2)CC1 (stereo unspecified),i
O=C(Cn1cc(C(=O)c2ccco2)c2ccccc21)Nc1ccccc1Cl,-27.5%
COc1ccc(C2C=C(c3ccccc3)Nc3nc(NC(=O)/C=C/c4ccccc4Cl)nn32)cc1 (stereo unspecified),7.08µM*
CN1CCCC2(C1)CN(Cc1cccnc1)c1ccc(C(=O)NCc3cccs3)cc12 (stereo unspecified),-7.6%[44.1 µM]
Cc1ccc(NC(=O)c2cc3nc(-c4ccccc4)cc(-c4ccccc4)n3n2)cc1,45.1%
COCCNC(=O)c1ccc2c(c1)N(C)C(CC(=O)N1CCCC1)CO2 (stereo unspecified),-16.5%
COC1CCOC2(CCN(C(=O)c3cc(C)nn3C)CC2)C1 (stereo unspecified),19.7%
CN(CC1CCOCC1)C(=O)Cc1ccc(F)cc1,-6.3%
CS(=O)(=O)N1CCC(N2C(=O)C3(CCCCC3)C2c2ccncc2)CC1 (stereo unspecified),-2.7%
COCc1nncn1C1CCN(S(=O)(=O)c2ccccc2)CC1,-12.6%
SMILES,Pf Dd2 growth
CC(=O)Nc1ccc(C2(C(=O)N(C)Cc3ccccc3)CCCCC2)cc1,i
COC(=O)CNC(=O)c1nc(-c2ccsc2)c2cnccn12,-8.1%[44.1 µM]
Cc1ncccc1C(=O)N1CCCN(Cc2ccncc2)C(c2ccccc2)CC(=O)NCC1 (stereo unspecified),11.2µM*
CN1CCCC1c1nc(C2CN(C(=O)c3cnccn3)C2)no1 (stereo unspecified),i
COc1ccc(NC(=O)c2ccc3c(SCC(=O)O)c4c(nc3c2)CCC4)c(OC)c1,-13.1%
c1ccc(-c2ccc3ncc(Nc4ccc5c(c4)OCCO5)n3n2)cc1,i
O=c1c2ccccc2nc(/C=C\c2ccc(F)cc2)n1-c1ccccc1F,i
CN(CC(O)COc1cccc(CNCCOc2ccccc2)c1)C1CCCCC1 (stereo unspecified),4.47µM*
Cc1ccccc1CN1CCOc2cc([S+](=O)([O-])Nc3cccnc3)ccc2C1,i
O=C(Nc1ccc2c(N3CCCCC3)ncnc2c1)c1ccc(F)c(F)c1,2µM*
CN(C)[C@@H]1[C@@H](NC(=O)CCc2nc3ccccc3[nH]c2=O)[C@H]2CCO[C@H]21,-4.8%
Cc1nnc(-c2cc(N3C[C@@H](C)O[C@@H](C)C3)ccn2)n1C1CCCCC1,i
CCn1cc(C(=O)NCCc2ccccc2)c(=O)c2cc(S(=O)(=O)N(C)C3CCCCC3)ccc21,-6.7%
CC(C)NC(=O)N1CCC2(CC1)CC(N1CCOCC1)CCO2 (stereo unspecified),4.1%
O=C(c1ccc2c(c1)CCN2S(=O)(=O)c1ccccc1)N1CCN(c2ccccc2F)CC1,45.4%
COCCN1C(=O)[C@H]2CN(Cc3cccc(C)c3)C[C@H]2C1=O,-23.9%
O=C(CCc1cc2ccccc2[nH]c1=O)NCc1ccco1,-11.6%
O=C(c1ccccc1F)N1CCC2(CC1)COc1ccccc1CN2,1.12µM*
C[C@H](C(=O)NCCN1CCOCC1)C1CC[C@@]2(C)Cc3sc(NC(=O)CC(C)(C)C)nc3[C@@H](C)[C@@H]2[C@H]1O (stereo partly specified),-9.2%
